Where “and” joins values, the source holds several entries; their conditions need not be identical. Equal values may be shown once. Results filed as inconclusive are left out. Unmarked numbers belong to inactive results. Calls of active or inactive are those of the source. Calls come from the whole dose curve; as a rule, active = well fitted cell-killing curve with a large enough effect; inconclusive = small, poorly fitted or top-dose-only effect; inactive = no such curve, though single readings can be large or run the other way.
Assay: qHTS of pediatric cancer cell lines to identify multiple opportunities for drug repurposing: Primary screen for SK-N-MC cells (AID 1347093)
Details: SK-N-MC viability, CellTiter-Glo luminescence, 48 h; series mostly up to 46 µM; activity change, negative = cytotoxic: at the top concentration
Text: Drug repurposing or repositioning has been offered as a strategy for drug development in oncology programs. This approach has special potential for childhood cancers and other rare or orphan diseases, where the expected return on new drug development has been a disincentive to pharmaceuticals.
In this project we exploit the poly-pharmacology of drugs to discover new indications via phenotypic screening of a panel of 19 well-characterized cell lines derived from solid tumors seen in children and adolescents. The goal is to identify approved drugs with previously unrecognized anticancer properties that has the potential to reveal new mechanisms and biological processes involved in carcinogenesis or drug resistance. We employed a titration-based paradigm (quantitative high-throughput screening or qHTS), where all compounds were tested at multiple concentrations for their effect on cell viability. Concentration-response curves (CRCs) were derived directly from the primary screen, and both potency and efficacy values were used to identify compounds with robust bioactivity profiles. We screened the NIH Chemical Genomics Center (NCGC) Pharmaceutical Collection (NPC) and Mechanism Interrogation Plate (MIPE) small molecule collections of approved and investigational compounds against these cell lines; and measured metabolically active cells after 48 hours of compound treatment as a proxy for cell viability.
Assay Submitter: Nathalia J. Martinez, National Center for Advancing Translational Sciences, National Institutes of Health, Rockville, MD, USA; email: natalia.martinez@nih.gov
[1] Shen, M et al. Quantitative high-throughput phenotypic screening of pediatric cancer cell lines identifies multiple opportunities for drug repurposing. Oncotarget 2017 Dec 19;9(4):4758-4772. PMID 29435139.
The cells were obtained from University of North Carolina (UNC), Pediatric Preclinical Testing Program (PPT), and Coriell Institute (CI).
qHTS cell viability assay:
Cells were assayed in growth media at a density of 500-1,000 cells/well. Five microliters of cells were dispensed into 1,536-well, white, solid-bottom, TC-treated plates (Greiner Bio One) using a multidrop dispenser and incubated at 37 degrees C, 5% CO2, under a humidified atmosphere for 5 hours. Twenty-three nanoliters of compounds and controls (neutral control DMSO or positive control bortezomib at final concentration of 2.3 µM) were subsequently transferred by Kalypsys pintool. For primary screens, the MIPE collection was tested at 11-point dilutions (final concentrations range from 0.78 nM to 46 µM) and the NPC collection at 8-point dilutions (final concentrations range from 0.59nM to 46 µM). Compounds tested in follow-up screens were assayed at 11-point dilutions. Cells were incubated for 48 hours, followed by addition of 3 uL of CellTiter-Glo (Promega). After a 15 min incubation at room temperature, samples were analyzed for luminescence intensity using a ViewLux High-throughput CCD imager equipped with clear filters.
Potency is the fitted concentration of half-maximal effect.

Row | SMILES | Potency | activity change, negative = cytotoxic
1 | C[C@]12CCC(=O)C=C1CC[C@@H]1[C@H]3CC[C@](C)(O)[C@@]3(C)CC[C@@H]12 | 30.9 µM (active) | 
2 | CC(=O)NC1CCSC1=O (stereo not given) |  | -12.5%
3 | C[C@]12CCC(=O)C=C1CC[C@@H]1[C@@H]2CC[C@]2(C)C(=O)CC[C@@H]12 |  | -15.6%
4 | C#CC(O)(C=CCl)CC (stereo not given) |  | 1.72%
5 | Nc1nc(N)nc(NC2CC2)n1 |  | -27%
6 | COC1CC(=C(c2cccs2)c2cccs2)C[N+](C)(C)C1 (stereo not given) |  | -27.1%
7 | O=C1c2ccccc2C(=O)c2ccccc21 |  | 2.3% [at 16.1 µM]
8 | COc1c2c(cc3c1OCO3)CCN(C)C2 |  | -16.1%
9 | CC(C)(C)NCC(O)c1cc(Cl)c(N)c(C(F)(F)F)c1 (stereo not given) |  | -32%
10 | C[N+]1(CCF)[C@@H]2CC[C@H]1CC(OC(=O)C(O)(c1ccccc1)c1ccccc1)C2 (stereo not given in full) |  | 2.69%
11 | Nc1ccccc1 |  | -1.52%
12 | C=C(C)[C@H]1CN[C@H](C(=O)O)[C@H]1CC(=O)O |  | -0.488%
13 | CC(=O)OCC1=C(C(=O)O)N2C(=O)[C@@H](N)[C@H]2SC1 |  | 2.44% [at 16.1 µM]
14 | COP(=S)(OC)Oc1ccc(S(=O)(=O)N(C)C)cc1 |  | -15.1%
15 | C=CCN1C[C@H](C)N([C@H](c2ccc(C(=O)N(CC)CC)cc2)c2cccc(OC)c2)C[C@H]1C |  | 13.7%
16 | CCC(C)C(C)(COC(N)=O)COC(N)=O (stereo not given) |  | -7.49%
17 | CCN(CC)CCc1c[nH]c2ccccc12 |  | -19.6% [at 155 µM]
18 | c1ccc(CN2CCNCC2)cc1 |  | -3.32% [at 155 µM]
19 | CCC1(CC)C(=O)C=CNC1=O |  | 10.9%
20 | CC(C)c1cccc(C(C)C)c1O |  | -30.9%

Row | SMILES | Potency | activity change, negative = cytotoxic
21 | CN1CCC(O)(c2ccc(F)cc2)C(C(=O)c2ccc(F)cc2)C1 (stereo not given) |  | 6.65%
22 | Clc1ccc(C(c2ccc(Cl)cc2)C(Cl)(Cl)Cl)cc1 | 5.31 µM (active) | 
23 | CC(NC(C)(C)C)C(=O)c1cccc(Cl)c1 (stereo not given) | 1.1 nM (active) and 29.6 µM (active) | 
24 | C[C@](O)(CS(=O)(=O)c1ccc(F)cc1)C(=O)Nc1ccc(C#N)c(C(F)(F)F)c1 | 0.469 µM (active) | 
25 | CN1C(=O)COc2c(C(=O)NC3CN4CCC3CC4)cc(Cl)cc21 (stereo not given) | inactive | 
26 | CCN[C@@H](C)Cc1cccc(C(F)(F)F)c1 |  | -18.1%
27 | CNC(C)(C)Cc1ccccc1 |  | -10.7%
28 | C[C@]12CC[C@H]3[C@@H](CC[C@@]45O[C@H]4C(O)=C(C#N)C[C@]35C)[C@H]1CC[C@H]2O | 3.32 µM (active) | 
29 | NC1=NC(=O)C(c2ccccc2)O1 (stereo not given) |  | -3.68%
30 | CCC(CC)(CNC(=O)CCCO)c1cccc(OC)c1 |  | -20.5%
31 | O=c1[nH]oc2c1CCNC2 |  | -0.102%
32 | CCC1(c2ccc(N)cc2)CCC(=O)NC1=O (stereo not given) |  | -20.9%
33 | COc1cccc([C@@]2(O)CCCC[C@@H]2CN(C)C)c1 |  | -17.6%
34 | C[C@]12CC[C@@H]3c4ccc(OC(=O)N(CCCl)CCCl)cc4CC[C@H]3[C@@H]1CC[C@@H]2OP(=O)(O)O |  | 4.81%
35 | C=CCC1(C(C)CC)C(=O)NC(=O)NC1=O (stereo not given) |  | -13%
36 | O=C(N/N=C/c1ccc([N+](=O)[O-])o1)c1cc([N+](=O)[O-])cc([N+](=O)[O-])c1O |  | 13.3%
37 | COc1cc(CCN)cc(OC)c1OC |  | -20.3% [at 92.7 µM]
38 | C#C[C@]1(O)CC[C@H]2[C@@H]3CCC4=CC(=O)CC[C@]4(C)[C@H]3CC[C@@]21C |  | 1.18%
39 | CCC(C)(C)c1ccc(O)cc1 |  | 0.0175%
40 | NC(=O)c1cc([N+](=O)[O-])cc([N+](=O)[O-])c1 |  | 1.29%
